Assay results reported in publication PMC5540273 (PLoS ONE, 2017).

Key:
Settings in all cases: concentration: 1 μM,replicates: in singlicate; n = 1
CLK2 = test system: CLK2
CLK3 = test system: CLK3
CLK4 = test system: CLK4
CSF1R-autoinhibited = test system: CSF1R-autoinhibited
CSF1R = test system: CSF1R
CSK = test system: CSK
CSNK1A1L = test system: CSNK1A1L
CSNK1A1 = test system: CSNK1A1
CSNK1D = test system: CSNK1D
CSNK1E = test system: CSNK1E
CSNK1G1 = test system: CSNK1G1
CSNK1G2 = test system: CSNK1G2
CSNK1G3 = test system: CSNK1G3
CSNK2A1 = test system: CSNK2A1
CSNK2A2 = test system: CSNK2A2
CTK = test system: T1, CTK
T1 construct: gene MATK

DAPK1 = test system: DAPK1
DAPK2 = test system: DAPK2
DAPK3 = test system: DAPK3
DCAMKL1 = test system: T2, DCAMKL1
T2 construct: gene DCLK1
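Also: KINOMEscan kinase panel screen.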

For `CN(c1cccc(CNc2nc(Nc3ccc4c(c3)CC(=O)N4)ncc2C(F)(F)F)c1)S(C)(=O)=O`, the “%Inh” value (CLK2) was 26%, the “%Inh” value (CLK3) was 16% and the “%Inh” value (CLK4) was 47%. The “%Inh” value (CSF1R-autoinhibited) was 31%, the “%Inh” value (CSF1R) was 15% and the “%Inh” value (CSK) was 0%. The “%Inh” value (CSNK1A1L) was 0%, the “%Inh” value (CSNK1A1) was 0% and the “%Inh” value (CSNK1D) was 7%. The “%Inh” value (CSNK1E) was 18%, the “%Inh” value (CSNK1G1) was 0% and the “%Inh” value (CSNK1G2) was 5%. For the same compound, the “%Inh” value (CSNK1G3) was 16%, the “%Inh” value (CSNK2A1) was 35% and the “%Inh” value (CSNK2A2) was 44%. For the same compound, the “%Inh” value (CTK) was 0%, the “%Inh” value (DAPK1) was 35% and the “%Inh” value (DAPK2) was 0%. The “%Inh” value (DAPK3) was 1% and the “%Inh” value (DCAMKL1) was 55%.
With `CC(=O)c1c(-c2ccncc2)[nH]c(-c2ccncc2)c1C` [GW493036] the “%Inh” value (CLK2) was 82%, the “%Inh” value (CLK3) was 65% and the “%Inh” value (CLK4) was 96.1%. The “%Inh” value (CSF1R-autoinhibited) was 19%, the “%Inh” value (CSF1R) was 12% and the “%Inh” value (CSK) was 8%. For the same compound, the “%Inh” value (CSNK1A1L) was 79%, the “%Inh” value (CSNK1A1) was 93.4% and the “%Inh” value (CSNK1D) was 93.7%. For the same compound, the “%Inh” value (CSNK1E) was 90%, the “%Inh” value (CSNK1G1) was 84% and the “%Inh” value (CSNK1G2) was 98.6%. The “%Inh” value (CSNK1G3) was 98.6%, the “%Inh” value (CSNK2A1) was 0% and the “%Inh” value (CSNK2A2) was 8%. The “%Inh” value (CTK) was 0%, the “%Inh” value (DAPK1) was 0% and the “%Inh” value (DAPK2) was 0%. For the same compound, the “%Inh” value (DAPK3) was 19% and the “%Inh” value (DCAMKL1) was 25%.
With `O=C(Nc1ccccc1)c1cccc(Oc2ccc3nccn3n2)c1` the “%Inh” value (CLK2) was 20%, the “%Inh” value (CLK3) was 0% and the “%Inh” value (CLK4) was 0%. For the same compound, the “%Inh” value (CSF1R-autoinhibited) was 0%, the “%Inh” value (CSF1R) was 81% and the “%Inh” value (CSK) was 0%. For the same compound, the “%Inh” value (CSNK1A1L) was 0%, the “%Inh” value (CSNK1A1) was 0% and the “%Inh” value (CSNK1D) was 0%. For the same compound, the “%Inh” value (CSNK1E) was 0%, the “%Inh” value (CSNK1G1) was 10% and the “%Inh” value (CSNK1G2) was 6%. The “%Inh” value (CSNK1G3) was 0%, the “%Inh” value (CSNK2A1) was 0% and the “%Inh” value (CSNK2A2) was 11%. For the same compound, the “%Inh” value (CTK) was 28%, the “%Inh” value (DAPK1) was 100% and the “%Inh” value (DAPK2) was 0%. The “%Inh” value (DAPK3) was 0% and the “%Inh” value (DCAMKL1) was 0%.
In the case of `CC(C)S(=O)(=O)N1CCN(Cc2ccc3c(c2)nc(NC(=O)c2ccsc2)n3C[C@H](O)c2ccccc2)CC1` [GW635815], the “%Inh” value (CLK2) is reported as 91.9%, the “%Inh” value (CLK3) is reported as 79% and the “%Inh” value (CLK4) is reported as 95.5%. For the same compound, the “%Inh” value (CSF1R-autoinhibited) was 45%, the “%Inh” value (CSF1R) was 68% and the “%Inh” value (CSK) was 13%. The “%Inh” value (CSNK1A1L) was 68%, the “%Inh” value (CSNK1A1) was 60% and the “%Inh” value (CSNK1D) was 56%. For the same compound, the “%Inh” value (CSNK1E) was 71%, the “%Inh” value (CSNK1G1) was 16% and the “%Inh” value (CSNK1G2) was 5%. The “%Inh” value (CSNK1G3) was 20%, the “%Inh” value (CSNK2A1) was 6% and the “%Inh” value (CSNK2A2) was 37%. The “%Inh” value (CTK) was 0%, the “%Inh” value (DAPK1) was 0% and the “%Inh” value (DAPK2) was 0%. For the same compound, the “%Inh” value (DAPK3) was 31% and the “%Inh” value (DCAMKL1) was 0%.
With `C[C@@H]1CNc2c(sc3ccc4nc(-c5ccncc5)ccc4c23)C(=O)N1` the “%Inh” value (CLK2) was 94%, the “%Inh” value (CLK3) was 32% and the “%Inh” value (CLK4) was 81%. The “%Inh” value (CSF1R-autoinhibited) was 3%, the “%Inh” value (CSF1R) was 8% and the “%Inh” value (CSK) was 19%. The “%Inh” value (CSNK1A1L) was 66%, the “%Inh” value (CSNK1A1) was 95% and the “%Inh” value (CSNK1D) was 34%. The “%Inh” value (CSNK1E) was 29%, the “%Inh” value (CSNK1G1) was 16% and the “%Inh” value (CSNK1G2) was 15%. For the same compound, the “%Inh” value (CSNK1G3) was 21%, the “%Inh” value (CSNK2A1) was 38% and the “%Inh” value (CSNK2A2) was 0%. The “%Inh” value (CTK) was 0%, the “%Inh” value (DAPK1) was 30% and the “%Inh” value (DAPK2) was 24%. The “%Inh” value (DAPK3) was 13% and the “%Inh” value (DCAMKL1) was 4%.
In the case of `Cc1cccc2c(-c3ccncc3)c(-c3ccc(F)cc3)nn12.Cl` [GW461487], the “%Inh” value (CLK2) is reported as 0%, the “%Inh” value (CLK3) is reported as 3% and the “%Inh” value (CLK4) is reported as 0%. For the same compound, the “%Inh” value (CSF1R-autoinhibited) was 4%, the “%Inh” value (CSF1R) was 0% and the “%Inh” value (CSK) was 0%. For the same compound, the “%Inh” value (CSNK1A1L) was 22%, the “%Inh” value (CSNK1A1) was 51% and the “%Inh” value (CSNK1D) was 93.3%. For the same compound, the “%Inh” value (CSNK1E) was 84%, the “%Inh” value (CSNK1G1) was 11% and the “%Inh” value (CSNK1G2) was 0%. For the same compound, the “%Inh” value (CSNK1G3) was 26%, the “%Inh” value (CSNK2A1) was 96.6% and the “%Inh” value (CSNK2A2) was 10%. The “%Inh” value (CTK) was 0%, the “%Inh” value (DAPK1) was 18% and the “%Inh” value (DAPK2) was 0%. For the same compound, the “%Inh” value (DAPK3) was 0% and the “%Inh” value (DCAMKL1) was 10%.
With `CC(C(=O)NC1CCN(c2ccnc(Nc3ccc(F)cc3)n2)C1)c1ccc(Cl)cc1` (stereo not drawn) [GSK1379713] the “%Inh” value (CLK2) was 0%, the “%Inh” value (CLK3) was 0% and the “%Inh” value (CLK4) was 8%. The “%Inh” value (CSF1R-autoinhibited) was 0%, the “%Inh” value (CSF1R) was 0% and the “%Inh” value (CSK) was 0%. For the same compound, the “%Inh” value (CSNK1A1L) was 3%, the “%Inh” value (CSNK1A1) was 22% and the “%Inh” value (CSNK1D) was 0%. For the same compound, the “%Inh” value (CSNK1E) was 3%, the “%Inh” value (CSNK1G1) was 0% and the “%Inh” value (CSNK1G2) was 0%. For the same compound, the “%Inh” value (CSNK1G3) was 18%, the “%Inh” value (CSNK2A1) was 1% and the “%Inh” value (CSNK2A2) was 0%. The “%Inh” value (CTK) was 0%, the “%Inh” value (DAPK1) was 0% and the “%Inh” value (DAPK2) was 0%. For the same compound, the “%Inh” value (DAPK3) was 0% and the “%Inh” value (DCAMKL1) was 0%.
For `Cc1ccc(CC(=O)N2CCc3cc(-c4cn(C)c5ncnc(N)c45)ccc32)cc1` [GSK2634758], the “%Inh” value (CLK2) was 0%, the “%Inh” value (CLK3) was 0% and the “%Inh” value (CLK4) was 0%. The “%Inh” value (CSF1R-autoinhibited) was 21%, the “%Inh” value (CSF1R) was 79% and the “%Inh” value (CSK) was 100%. The “%Inh” value (CSNK1A1L) was 14%, the “%Inh” value (CSNK1A1) was 0% and the “%Inh” value (CSNK1D) was 16%. For the same compound, the “%Inh” value (CSNK1E) was 66%, the “%Inh” value (CSNK1G1) was 30% and the “%Inh” value (CSNK1G2) was 26%. For the same compound, the “%Inh” value (CSNK1G3) was 26%, the “%Inh” value (CSNK2A1) was 0% and the “%Inh” value (CSNK2A2) was 0%. For the same compound, the “%Inh” value (CTK) was 0%, the “%Inh” value (DAPK1) was 0% and the “%Inh” value (DAPK2) was 5%. For the same compound, the “%Inh” value (DAPK3) was 0% and the “%Inh” value (DCAMKL1) was 0%.
With `CC(=O)Nc1nc2cnc(Nc3cc(NC(=O)c4cccc(CC(C)(C)C#N)c4)ccc3C)nc2s1` the “%Inh” value (CLK2) was 0%, the “%Inh” value (CLK3) was 0% and the “%Inh” value (CLK4) was 7%. The “%Inh” value (CSF1R-autoinhibited) was 28%, the “%Inh” value (CSF1R) was 99.7% and the “%Inh” value (CSK) was 7%. The “%Inh” value (CSNK1A1L) was 11%, the “%Inh” value (CSNK1A1) was 31% and the “%Inh” value (CSNK1D) was 6%. The “%Inh” value (CSNK1E) was 0%, the “%Inh” value (CSNK1G1) was 14% and the “%Inh” value (CSNK1G2) was 1%. The “%Inh” value (CSNK1G3) was 0%, the “%Inh” value (CSNK2A1) was 21% and the “%Inh” value (CSNK2A2) was 21%. The “%Inh” value (CTK) was 0%, the “%Inh” value (DAPK1) was 0% and the “%Inh” value (DAPK2) was 0%. For the same compound, the “%Inh” value (DAPK3) was 4% and the “%Inh” value (DCAMKL1) was 26%.
